Compounds with a hit are over-represented: about 3.5% of the library has one in this group of screens.
mHTT CaM bind – mHTT-calmodulin interaction abrogation. P42858. AlphaScreen His-mHTT/GST-CaM binding, luminescence. inhibition, % at 15 µM. actives 3.6% (n = 190,000). AID 1671202;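 also: 0% = both proteins with DMSO and 100% = one protein alone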
Pf apPOL block – Pf-apPOL DNA polymerase inhibition. Recombinant Pf-apPOL, molecular beacon fluorescence, 1.5 h. inhibition, % at 10 µM. actives 0.25% (n = 210,000)
The depositor's hits bear a star; i = inactive; . = no result shown; + = active, no number; ! = not confirmed by another sample. Rule as the data show it: active = inhibition above about 50%; inactive = the rest.

SMILES | mHTT CaM bind | Pf apPOL block
NNc1nccc(Nc2ccccc2C(=O)O)n1 | 100.2* | -4.4
Cc1ccc(NC(=O)N2CC3CCCN3c3ccccc32)c(C)c1 (stereo unspecified) | 67.1* | 0.3
O=C(Nc1nccs1)c1cc2ccccc2oc1=Nc1cccc(Br)c1 | -2.0 | 1.4
COc1ccc(Nc2nc(-c3cccnc3)nc3ccccc23)cc1 | 54.4* | -2.6
COCCCN1COc2ccc3c(C)c(-c4ccc(OC)c(OC)c4)c(=O)oc3c2C1 | -0.3 | -8.4
Fc1ccc(C2CC(c3ccccc3F)n3ncnc3N2)cc1 (stereo unspecified) | 7.0 | -1.2
CN1CC(c2nc(C3CC3)no2)C2(CCN(C(=O)c3ccc4c(c3)OCO4)CC2)C1 (stereo unspecified) | 0.8 | -6.4
O=[N+]([O-])c1ccc(-c2nc(NCCO)c3ccccc3n2)cc1 | 15.0 | -1.3
CCN1CCCn2nc(C3CCN(C(=O)c4nccc5ccccc45)CC3)cc2C1=O | 9.5 | -0.6
COc1ccc2cc(C(N)=O)c(=Nc3cccc(C(F)(F)F)c3)oc2c1 | -2.0 | 0.2
CS(=O)(=O)NCCNc1ccc([N+](=O)[O-])cc1Cl | 4.3 | -3.6
COc1ccc(C)cc1NS(=O)(=O)c1cccc2cccnc12 | -2.8 | -1.1
O=C(NC(c1cccs1)c1cc([N+](=O)[O-])c2cccnc2c1O)C1CCCCC1 (stereo unspecified) | 47.0 | -6.1
N#C/C(=C\c1ccc(-c2ccccc2F)o1)c1nn(CCO)c(N)c1C#N | 12.0 | -1.3
CN(C)c1ccc(C(=O)Nc2ccc(O)c3c(=O)cc(-c4ccccc4Cl)oc23)cc1 | 54.1* | 1.9
CCCC(=O)N1CCc2c(c(C(=O)NCc3ccccc3)nn2C)C1 | -0.4 | -8.9
CCN(CC)CC#Cc1ccc(C#CCN(CC)CC)cc1 | 2.3 | -0.3
O=C(Cn1c(=O)nc(N2CCCCC2)c2ccccc21)Nc1cc(F)cc(F)c1 | -2.0 | -0.4
COc1ccccc1C(Nc1cc(C)ccn1)c1ccc2cccnc2c1O (stereo unspecified) | 99.0* | -8.2
COc1cccc(C(=O)N2CCN(c3ccc([N+](=O)[O-])c(NC4CC4)c3)CC2)c1 | 37.5 | -7.2
CC(C)C(=O)N1CCC(CCOc2ccccc2)CC1 | -9.6 | -4.6
O=C(NCc1ccccc1Cl)c1ccc2c(c1)NC(=O)C(N1CCCC1)S2 (stereo unspecified) | 6.0 | -16.1
O=C1NC(=O)[C@H]2[C@@H]1[C@@H](C(=O)c1ccccc1)N1c3ccccc3C=C[C@H]21 | 58.4* | .
O=C(Nc1nc2c(s1)CCC2)C1CCCN1S(=O)(=O)c1ccc(F)cc1 (stereo unspecified) | 2.9 | -0.3
COc1ccc(NC(=O)Nc2cc(C)ccn2)cc1 | -3.4 | -4.3
SMILES | mHTT CaM bind | Pf apPOL block
CCOc1c(Cl)cc(/C=C2/NC(=O)N(CC(=O)Nc3cccc(C)c3)C2=O)cc1OC | 4.0 | 5.2
COc1ccccc1C1CC(c2ccc(C)cc2)=NN1C(=O)CN1CCOCC1 (stereo unspecified) | 49.7 | -4.6
Cc1ccc2nc(SCC(=O)NCCOC34CC5CC(CC(C5)C3)C4)[nH]c2c1 | 19.0 | -2.7
N#C/C(=C\c1ccccc1/C=C(\C#N)c1ccc2c(c1)OCO2)c1ccc2c(c1)OCO2 | 72.7* | .
CCCCCc1ccc(C(N)=NO)cc1 | . | -2.1
CSc1cccc(NC(=O)N2CCC(N3CCN(Cc4ccc(C)cc4)C3=O)CC2)c1 | 13.5 | 1.4
Oc1ccc(Nc2nc(-c3ccccc3)cs2)cc1 | 79.1* | -8.1
Nc1ccc(C(=O)Nc2ccc(-c3nc4ccc(NC(=O)c5ccc(N)cc5)cc4[nH]3)cc2)cc1 | 52.2* | -27.1
COc1ccc(-c2cc(C(F)(F)F)n3nc(C(=O)O)c(Cl)c3n2)cc1OC | 83.0* | 1.8
COc1ccc(C(=O)Nc2cccc(SC)c2)cc1 | -9.1 | 1.1
CN(C)c1ccc(C(=O)N=c2sc3ccccc3n2C)cc1 | -5.0 | -4.5
O=C(Nc1cccc(F)c1)N1CCC2(CC1)Nc1cccnc1NC2=NCc1ccccc1 | 98.7* | -8.8
NC(CS(=O)(=O)c1ccc(F)cc1)=NOC(=O)Nc1cc(Cl)cc(Cl)c1 | . | -21.2
Cc1ccc(S(=O)(=O)N=C2C=CC(=O)C(Br)=C2)cc1 | 59.0* | -4.3
CN(C(=O)C1CCN(c2ncnc3c2nc2n3CCCCC2)CC1)c1ccc(F)cc1 | 5.1 | 1.4
COc1ccc(-c2csc(=Nc3ccccc3)n2CCCN(C)C)cc1 | 45.0 | 2.3
O=C(NCc1ccc(F)cc1)c1ccc(N2CCN(c3ccccn3)CC2)c([N+](=O)[O-])c1 | 59.0* | -2.3
Cc1cc(-c2nnc(NC(=O)c3ccc4ncsc4c3)o2)nn1C | 43.0 | -17.9
O=C(Nc1cccnc1)c1cc2ccccc2o1 | -2.7 | -2.2
CC(C)c1ccc(S(=O)(=O)N=C2C=CC(=O)c3ccccc32)cc1 | 67.0* | 11.0
N#CC1=C(N)OC2=C(C(=O)CCC2)C1c1ccccc1 (stereo unspecified) | -6.2 | -2.5
O=C(Nc1c2c(nn1-c1ccc([N+](=O)[O-])cc1)CSC2)c1ccc(Cl)c([N+](=O)[O-])c1 | 56.0* | -4.6
Cc1ccccc1Cn1cc(SCC(=O)N2CCCCC2)c2ccccc21 | 86.0* | 2.8
COc1ccccc1CCC(=O)N1CCCN(c2ncccc2-c2nc(C3CC3)no2)CC1 | -26.6 | -2.3
COc1ccccc1NC(=O)C1CC(Cl)=CCC1C(=O)O (stereo unspecified) | 3.4 | -0.1
SMILES | mHTT CaM bind | Pf apPOL block
COc1ccc(C2=NC(c3ccccc3OC)NC(c3cccc(OC)c3O)C2)cc1 (stereo unspecified) | 24.0 | -1.5
CC1CN2C=CN=C(N3CCN(C(=O)Cc4c(F)cccc4Cl)CC3)C2=N1 (stereo unspecified) | 21.3 | -16.8
Cn1cccc1/C=N/Nc1ccc(F)cc1 | + | .
CC(=O)Nc1ccc(S(=O)(=O)Nc2ccc(C)cc2Br)cc1 | -2.3 | -6.9
O=C(NCc1ccc(F)cc1)c1cn(-c2cccc(F)c2)nn1 | -5.7 | 1.5
C=CCNC(=O)c1cc(S(=O)(=O)N2CCc3ccccc32)ccc1F | -5.0 | -3.1
Cc1cc(N2CCN(C)CC2)nc2ccc(NC(=O)c3cc(-c4ccco4)nc4ccccc34)cc12 | 57.0* | 5.3
NC(=O)c1ccccc1NC(=O)c1ccccc1[N+](=O)[O-] | 2.3 | -3.8
COc1ccc(OC)c(NC(=O)c2cc(S(=O)(=O)NCCc3ccccc3)ccc2F)c1 | 80.0* | 0.4
COc1cc(/C=C2/C(=O)N(c3ccc(Cl)c(Cl)c3)N=C2C)cc(OC)c1OC | 14.0 | -4.5
COc1cc(C(=O)O/N=C2/C=C(C(C)C)C(=O)C=C2C)cc(OC)c1OC | i | -3.8
COc1cc(OC)c(OC)cc1C=C1Oc2c(ccc3c2CN(CCN2CCOCC2)CO3)C1=O | 30.5 | -9.4
Cc1cccc(CNC(=O)c2nn(C)c3c2CN(C(=O)c2cccc(F)c2)CC3)c1 | 70.6* | -6.1
Cc1ccc(C)c(C2CC(=O)Nc3n[nH]c(C)c32)c1 (stereo unspecified) | -7.8 | -4.1
C=CCN(c1ccccc1)S(=O)(=O)c1ccc(F)c(C(=O)Nc2cccc(F)c2)c1 | -24.0 | -7.0
Cc1cc(C(=O)N2CC(c3nc4ccccc4[nH]3)C2)no1 | -9.7 | -2.4
COc1cc2c(cc1OC)C(C(=O)N1CCOCC1)C(c1cccnc1)N(C)C2=O (stereo unspecified) | -1.0 | -4.6
O=C(c1ccsc1)N1CCCN(C2CCN(Cc3ccc(F)cc3)C2=O)CC1 (stereo unspecified) | 18.7 | -1.3
Cc1cc(/C=C2\NC(=O)N(Cc3ccc(Cl)cc3)C2=O)c(C)n1-c1ccc(C#N)cc1 | 51.0* | -3.8
Nc1ccccc1NC(=O)CCC(=O)O | -6.1 | -1.2

Screens: PubChem, University of Kansas High Throughput Screening Laboratory
